Source: PubChem BioAssay (EPA / NIEHS)
Inconclusive results are not listed. Activity calls are given as the source filed them. Rule for the calls: active = hit-call score of the fitted dose curve at least 0.9, where 1 is the maximum; inconclusive = response in the unintended direction; inactive = score below 0.9.

test: Tanguay_ZF_120hpf_BRAI_legacy: (Legacy) Oregon State University Tanguay Lab 120 Hour Post-fertilization zebrafish Assay for Brain Malformation (AID 2283641)
Experimental: Tanguay_ZF_120hpf_legacy is a whole embryo, multiplexed endpoint assay using zebrafish larvae exposed for 120 hours post fertilization on a 96-well plate.Tanguay_ZF_120hpf_BRAI_legacy is one of one assay component(s) measured or calculated from the Tanguay_ZF_120hpf_legacy assay. It is designed to make measurements of zebrafish development as detected with brightfield microscopy of developing zebrafish embryos.Data from the assay component Tanguay_ZF_120hpf_BRAI_legacy was analyzed into 1 assay endpoints. This assay endpoint, Tanguay_ZF_120hpf_BRAI_legacy, was analyzed in the positive analysis fitting direction relative to DMSO as the negative control and baseline of activity. Using a type of morphology reporter, gain-of-signal activity can be used to understand changes in developmentals as they relate to the whole embryo. To generalize the intended target to other relatable targets, this assay endpoint is annotated to the zebrafish development intended target family, where the subfamily is brain morphogenesis.
Zebrafish husbandry: Tropical 5D wild-type adult zebrafish were housed in at an approximate density of 1000 per 100 gallon tank at the Sinnhuber Aquatic Research Laboratory, Oregon State University, Corvallis, OR. Each tank was kept at standard laboratory conditions of 28C on a 14-h light/10-h dark photoperiod in fish water consisting of reverse osmosis water supplemented with a commercially available salt (Instant Ocean). Spawning funnels were placed into the tanks the night prior, and embryos were collected and staged. […] Ten microliters of each row of dilution plate 2 was added to 2 exposure plates. The final DMSO concentration used was 0.64% (vol/vol). Thirty-two embryos were also exposed to 5uM trimethyltin chloride (positive control). Plates were sealed to prevent evaporation and foil covered to reduce light exposure and kept in a 28C incubator. Embryos were statically exposed until 120 hpf. At 24 hpf, embryos were assessed for photomotor response using a custom photomotor response analysis tool (PRAT) and for developmental toxicity endpoints (MO24: mortality at 24 hpf, DP: developmental progression, SM: spontaneous movement, and NC: notochord distortion). At 120 hpf, locomotor activity was measured using Viewpoint Zebralab and assessed for 18 endpoints. Zebrafish acquisition and analysis program (ZAAP), a custom program designed to inventory, acquire, and manage zebrafish data, was used to collect developmental endpoints as either present or absent (i.e., binary responses were recorded). If mortality occurred for an embryo (at either 24 or 120 hpf), the non-mortality endpoints were not measured.

Structure (SMILES) | outcome | AC50
Cc1ccc(C(C)C)cc1 | inactive | –
CN(C[C@@H](CC[N+]12CCC(C3CCCCC3)(CC1)CC2)c1ccc(Cl)c(Cl)c1)C(=O)c1cc(C(F)(F)F)cc(C(F)(F)F)c1 | inactive | –
CC(C)(C)c1cc(/C=C2\SC(N)=NC2=O)cc(C(C)(C)C)c1O | inactive | –
COc1cccc([C@H](O)C2CCN(CCc3ccc(F)cc3)CC2)c1OC | inactive | –
O=C(O)Cc1cc(I)c(Oc2ccc(O)c(I)c2)c(I)c1 | inactive | –
CCN(CC)C(=O)c1cc(S(=O)(=O)Cc2ccccc2)c(N2CCC(c3ccccc3)CC2)cc1N(CC)CCN(C)C | – | 13.8 µM (active)
CC[C@H](NC(=O)c1cc(F)ccc1NS(=O)(=O)c1cccc2cccnc12)c1ccccc1 | inactive | –
CCN(Cc1cccnc1)C(=O)c1cccc(Cl)c1[C@]1(C)C(=O)N(Cc2ccc(OC)cc2OC)c2ccc(Cl)cc21 | inactive | –
OC12N=C(c3ccccc3)SC1Cc1cc(Cl)ccc12 (stereo not given) | inactive | –
Cc1ncc(CO)c(CO)c1O | inactive | –
O=C1O[C@H]([C@@H](O)CO)C(O)=C1O | inactive | –
CCCCCCCCCCCCO | inactive | –
COCC(C)OCC(C)OCC(C)O (stereo not given) | inactive | –
CCO[Si](CCCNC(N)=O)(OCC)OCC | inactive | –
COc1cc(C(=O)NC2CCN(C)CC2)ccc1Nc1ncc2c(n1)N(C1CCCC1)CC(F)(F)C(=O)N2C | – | 12.3 µM (active)
Clc1ccccc1C(c1ccccc1)(c1ccccc1)n1ccnc1 | – | 87.3 µM (active)
CC(C)(O)c1ccc(CNC(=O)c2cccnc2Oc2ccc3nonc3c2)cc1 | inactive | –
Clc1cc(Cl)c2c(c1)N=C1CCCCCN1C2 | inactive | –
NC(=O)c1nc(-c2cccc(-c3cc(F)ccc3OCC(F)(F)C(F)(F)F)c2)n[nH]1 | – | 26 µM (active)
Oc1ccc2ccccc2c1 | – | 10.3 µM (active)

Structure (SMILES) | outcome | AC50
O=c1c(-c2ccc(O)cc2)coc2cc(O)cc(O)c12 | inactive | –
O=C(O)c1ccccc1-n1cc(C(=O)O)c(=O)c2cc(Nc3c(F)cc(F)cc3Cl)c(Cl)cc21 | inactive | –
Cc1oc2c(NC(=O)c3c(Cl)cccc3Cl)cccc2c1C(C)(C)O | inactive | –
O=C(Nc1ccc(Cl)cc1)Nc1ccc(Cl)c(Cl)c1 | inactive | –
CC(C)(c1cc(Br)c(O)c(Br)c1)c1cc(Br)c(O)c(Br)c1 | inactive | –
CC[C@@H]1C[C@H](N(Cc2cc(C(F)(F)F)cc(C(F)(F)F)c2)C(C)=O)c2cc(C(F)(F)F)ccc2N1C(=O)OC(C)C | inactive | –
O=c1[nH]sc2ccccc12 | inactive | –
CC/C(=C(/CC)c1ccc(O)cc1)c1ccc(O)cc1 | inactive | –
O=C(O)Cn1c(=O)n(Cc2ccc(Br)cc2F)c(=O)c2ccc(Cl)cc21 | inactive | –
O=C1c2ccccc2C(=O)N1CCc1noc(-c2ccc(CN3CCCCCC3)s2)n1 | inactive | –
CCCCCCCCCC(=O)O | inactive | –
C[C@]12CC[C@@H]3c4ccc(O)cc4CC[C@H]3[C@@H]1CC[C@H]2O | inactive | –
O=C1CCC(C2CCCCC2)CC1 | inactive | –
Oc1ccccc1 | inactive | –
COc1ccc2cc(S(=O)(=O)N[C@H](CC(=O)N[C@H](Cc3ccc(CN4[C@H](C)CCC[C@@H]4C)cc3)C(=O)N(C)C(C)C)c3ccc4c(c3)OCO4)ccc2c1 | inactive | –
CCCCCCCCN(C)CCCCCCCC | inactive | –
O=C=NCCCCCCN=C=O | inactive | –
c1ccc2ccccc2c1 | inactive | –
CC1=CC(=O)/C(=C(/C)O)C(=O)O1 | inactive | –
Cc1c2ccccc2c(C)c2c1ccc1ccccc12 | inactive | –
